Bioassay records: PubChem BioAssay, National Center for Advancing Translational Sciences (NCATS)
NPC1 prom act: activators of NPC1 promoter; Potency, µM (highest dose often 9.22 µM), hits mostly activators; Huh7 NPC1 promoter luciferase reporter, 24 h; 320,000 tested, 2.4% active; AID 485313; further: nearly all actives have a fitted effect of over 60% in size
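Luminescence read-out of NPC1 promoter-driven luciferase in stably transfected Huh7 cells; compounds delivered in DMSO and left 24 h at 37C, 5% CO2, qHTS titration format.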
FLuc modulator: counter-screen for miR-21 project: firefly luciferase inhibitors or activators | P08659 | purified FLuc, Km substrates, luminescence inhibition | Potency, µM (doses to about 57.5 µM), actives largely listed as inhibitors | 360,000 tested, 6.9% active; further: nearly all actives have a fitted effect of over 55% in size
Target sequence (P08659 whole entry, looked up): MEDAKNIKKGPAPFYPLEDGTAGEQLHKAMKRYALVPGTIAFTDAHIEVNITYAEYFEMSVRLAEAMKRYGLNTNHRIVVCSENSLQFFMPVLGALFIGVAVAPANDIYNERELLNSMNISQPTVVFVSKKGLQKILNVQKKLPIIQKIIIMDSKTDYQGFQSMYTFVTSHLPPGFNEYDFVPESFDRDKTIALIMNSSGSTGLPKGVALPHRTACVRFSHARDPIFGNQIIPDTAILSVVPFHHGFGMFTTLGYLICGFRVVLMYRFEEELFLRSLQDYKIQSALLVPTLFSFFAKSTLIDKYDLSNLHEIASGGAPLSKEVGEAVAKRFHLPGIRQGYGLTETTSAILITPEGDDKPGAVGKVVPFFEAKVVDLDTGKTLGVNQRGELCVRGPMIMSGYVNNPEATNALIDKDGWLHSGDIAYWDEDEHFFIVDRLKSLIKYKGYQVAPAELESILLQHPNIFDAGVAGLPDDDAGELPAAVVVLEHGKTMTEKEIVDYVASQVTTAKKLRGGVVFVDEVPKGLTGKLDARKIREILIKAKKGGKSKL
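Biochemical qHTS of compounds, final roughly 60 µM downward over six points, against 10 nM purified firefly luciferase using Km concentrations of substrates (10 uM D-luciferin, 10 uM ATP) in Tris acetate pH 7.5 buffer; luminescence output.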
ELG1 genotoxic: genotoxicity induction in ELG1-luciferase HEK293T cells | Potency, µM (titrated, usually from 46 µM), usual class: activators | AID 504466 | 330,000 tested, 1.3% active | HEK293T ELG1-luciferase reporter, luminescence, 16 h; further: nearly all actives have a fitted effect of over 60% in size
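Genotoxicity was scored as increased ELG1-luciferase reporter signal, measured by ONE-Glo luminescence (30 min, room temperature). Compound or vehicle exposure of the HEK293T reporter cells lasted 16 hr at 37°C.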
SMN2 splice enh: enhancers of SMN2 splice variant expression. HEK293 SMN2-luciferase splicing reporter, luminescence, 30-36 h. Potency, µM (top dose mostly 46.1 µM), hits mostly activators. 210,000 tested, 2.8% active. AID 1458; further: nearly all actives have a fitted effect of over 55% in size
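qHTS luciferase splicing reporter: luminescence rises when SMN2 exon 7 is included in transfected HEK293 cells. Compound exposure lasted 30-36 h at 37C, with 4.5 mM final sodium butyrate as control, followed by a ONE-Glo read.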
Luc counter: blocks Kinase-Glo luciferase, a counter-screen artifact; Kinase-Glo luciferase, ATP luminescence, 8 min; Potency, µM (titrated, usually from 38.3 µM), actives largely listed as inhibitors; 200,000 tested, 0.28% active; AID 1379; further: nearly all actives have a fitted effect of over 60% in size
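Substrate mix (final 50 mM imidazole pH 7.2, 50 mM KCl, 7 mM MgCl2, 10 uM ATP, 0.01% Tween 20, 0.05% BSA) plus pin-tool compound, then Kinase-Glo detection mix; 8 min ambient, luminescence read.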
Rab9 promoter act: activates the Rab9 promoter; 320,000 tested, 2.8% active; Huh7 Rab9 promoter-luciferase reporter, luminescence, 24 h; Potency, µM (top dose mostly 9.22 µM), hits mostly activators; further: nearly all actives have a fitted effect of over 60% in size
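Luminescence from Amplite-detected luciferase (10 minutes, ambient) reports Rab9 promoter activation. Before that, stable Rab9-luciferase Huh7 cells (1500/well, reduced-serum OP-MEM I plus 10% FBS) were exposed to compound for 24 hours at 37C.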
Of the large screens only hits and unclear results are named; the others gave an inactive call. Compounds with a hit are over-represented: about 7.3% of the library has one in this group of screens. The call rests on the fitted dose curve; in most records, active means well fitted curve in the direction sought with a large enough effect; inconclusive means small, poorly fitted or top-dose-only effect, or another doubt; inactive means no such curve, though single readings can be large; an effect the other way counts as inactive or inconclusive.

O=C(CSc1nnnn1C1CCCCC1)Nc1cccc(NC(=O)c2ccco2)c1	FLuc modulator 16.9µM
COc1ccc(/C=C(\C#N)C(=O)N=CN(C)C)cc1	FLuc modulator 13µM
Cc1cccc(CN2C(=O)c3ccccc3Sc3ccc(C(=O)NCc4cccs4)cc32)c1	none (no result: NPC1 prom act, ELG1 genotoxic, SMN2 splice enh, Luc counter, Rab9 promoter act)
COCc1ccc(O)c2ncccc12	none
CCCCSc1ncnc2c1c(-c1ccccc1)cn2-c1cccc(F)c1	none (no result: NPC1 prom act, ELG1 genotoxic, Luc counter, Rab9 promoter act)
O=C(CSc1nc2c([nH]c3ccccc32)c(=O)n1-c1ccccc1)N1CCCCC1	none (no result: NPC1 prom act, ELG1 genotoxic, SMN2 splice enh, Luc counter, Rab9 promoter act)
Cc1ccc(S(=O)(=O)CC(=O)Nc2sc3c(c2C#N)CCCC3)cc1	none (no result: NPC1 prom act, ELG1 genotoxic, SMN2 splice enh, Luc counter, Rab9 promoter act)
CC(=O)c1sc(NC(=O)c2ccc3c(c2)OCO3)nc1C	NPC1 prom act 2.5µM, FLuc modulator 4.8µM, ELG1 genotoxic 10µM, Rab9 promoter act 3.5µM (no result: SMN2 splice enh, Luc counter)
O=[N+]([O-])c1ccc2nc(-c3ccccc3)oc2c1	NPC1 prom act 2.82µM, FLuc modulator 9.53µM, ELG1 genotoxic inconclusive, SMN2 splice enh 11.2µM, Rab9 promoter act 3.16µM
O=C(CCCN1C(=O)/C(=C/c2ccccc2Cl)SC1=S)N1CCCC1	FLuc modulator inconclusive (no result: SMN2 splice enh, Luc counter)
Clc1ccc(-c2csc(NNC3=NCCCCC3)n2)cc1	FLuc modulator inconclusive
CCNc1ccccc(-c2ccc3ccccc3n2)c1=O	NPC1 prom act inconclusive, FLuc modulator 12µM, ELG1 genotoxic inconclusive, SMN2 splice enh 11µM, Rab9 promoter act inconclusive
O=c1n(-c2ccc(Br)cc2)cnn1-c1ncccc1[N+](=O)[O-]	NPC1 prom act inconclusive, FLuc modulator 17µM, ELG1 genotoxic inconclusive, SMN2 splice enh 13µM, Rab9 promoter act 2µM
COc1ccc(CCNC(=O)c2nc(SCc3ccccc3F)ncc2Cl)cc1OC	none (no result: NPC1 prom act, ELG1 genotoxic, Luc counter, Rab9 promoter act)
C[C@]12CC[C@H](O)CC1=CC[C@H]1[C@@H]2CC[C@@]2(C)C(N(CCO)CCO)CC[C@@H]12 (stereo partly drawn)	none (no result: NPC1 prom act, FLuc modulator, ELG1 genotoxic, Rab9 promoter act)
COc1ccccc1N1CCN(c2ncnc3c2nnn3C)CC1	none (no result: NPC1 prom act, ELG1 genotoxic, SMN2 splice enh, Luc counter, Rab9 promoter act)
CCOC(=O)c1ccccc1NC(=O)Cn1nnc2sc3c(c2c1=O)CCCC3	none (no result: NPC1 prom act, ELG1 genotoxic, Luc counter, Rab9 promoter act)
CCC(=O)Nc1ccc(N2CCCCC2)cc1	FLuc modulator inconclusive
Cc1nc(/C=C/c2ccccc2)cc(/C=C/c2ccccc2)n1	FLuc modulator 19µM, ELG1 genotoxic inconclusive
O=C(OCc1ccccc1F)c1ccc2c(c1)-c1ccccc1C2=O	NPC1 prom act 2.2µM, FLuc modulator inconclusive, ELG1 genotoxic inconclusive, SMN2 splice enh inconclusive, Rab9 promoter act 2.2µM
COc1ccc(NC(=O)c2cc3cc(C)ccc3[nH]2)cc1	none (no result: NPC1 prom act, ELG1 genotoxic, SMN2 splice enh, Luc counter, Rab9 promoter act)
Cc1ccc(NC(=O)Cn2nnc(-c3ccccc3)n2)c(C)c1	none (no result: NPC1 prom act, ELG1 genotoxic, SMN2 splice enh, Luc counter, Rab9 promoter act)
COC(=O)NC(CCc1ccccc1)C(C(C)=O)C(=O)OC (stereo not drawn)	none (no result: NPC1 prom act, FLuc modulator, ELG1 genotoxic, Rab9 promoter act)
O=C(Nc1cccc(C(=O)Nc2ccc(Cl)cn2)c1)c1ccccc1	FLuc modulator inconclusive (no result: SMN2 splice enh, Luc counter)
COc1ccc(Cl)cc1C(=O)Nc1ccc2c(c1)OCCO2	NPC1 prom act inconclusive, FLuc modulator 1.9µM, ELG1 genotoxic inconclusive (no result: SMN2 splice enh, Luc counter)
Nc1ccc(F)cc1F	none (no result: NPC1 prom act, FLuc modulator, ELG1 genotoxic, Luc counter, Rab9 promoter act)
CCN1CCN(c2ccc(NC(=O)c3ccco3)cc2)CC1	NPC1 prom act inconclusive, FLuc modulator 27µM, ELG1 genotoxic inconclusive, Rab9 promoter act inconclusive (no result: SMN2 splice enh, Luc counter)
CCCCOc1ccc(OC(=O)c2sc3ncn(Cc4cccc(F)c4)c(=O)c3c2C)cc1	none (no result: NPC1 prom act, ELG1 genotoxic, SMN2 splice enh, Luc counter, Rab9 promoter act)
COc1ccc(Cl)cc1NC(=O)Cc1coc2c(C)c(C)ccc12	none (no result: NPC1 prom act, ELG1 genotoxic, Luc counter, Rab9 promoter act)
Nc1nc(SCC(=O)NCCOCCO)nc2sc3c(c12)CCCC3	FLuc modulator 26.9µM (no result: SMN2 splice enh)
COc1ccc(-n2cc(CNCCc3cnc[nH]3)c(-c3cccc(F)c3)n2)cc1	FLuc modulator 19µM
CCOc1ccccc1CNC(=O)CN1C(=O)CCc2cc(S(=O)(=O)N3CCCCC3)ccc21	none (no result: NPC1 prom act, ELG1 genotoxic, SMN2 splice enh, Luc counter, Rab9 promoter act)
C(=C\c1cc(/C=C/c2ccccc2)ncn1)/c1ccccc1	FLuc modulator 12µM, ELG1 genotoxic inconclusive
Cc1ccc(SCC(=O)Nc2ccc(-c3nnc(-c4ccco4)o3)cc2)cc1	NPC1 prom act 2.5µM, ELG1 genotoxic inconclusive, SMN2 splice enh inconclusive, Rab9 promoter act 3.5µM
CCS(=O)(=O)N1CCCC(C(=O)NCCOC)C1 (stereo not drawn)	none (no result: NPC1 prom act, ELG1 genotoxic, SMN2 splice enh, Luc counter, Rab9 promoter act)
CCN(CC)c1ccc(/C=N/NS(=O)(=O)c2ccc(C)c([N+](=O)[O-])c2)cc1	none (no result: SMN2 splice enh, Luc counter)
O=C(COc1ccc(Br)cc1Br)NC(=S)N1CCCc2ccccc21	FLuc modulator 16.9µM, ELG1 genotoxic 23.1µM
O=c1cc(-c2ccc3c(c2)OCO3)oc2ccccc12	NPC1 prom act 3.16µM, FLuc modulator inconclusive, ELG1 genotoxic 9.2µM, SMN2 splice enh 12.6µM, Rab9 promoter act 3.55µM
Cc1ccc(Nc2nc(N)nc(CSc3nncn3C)n2)cc1	NPC1 prom act 3.2µM, FLuc modulator 13µM, ELG1 genotoxic inconclusive, SMN2 splice enh 18µM, Rab9 promoter act 2.8µM
O=C(c1cc(-c2ccc(Cl)c(Cl)c2)on1)N1CCCCC1	NPC1 prom act 2.8µM, FLuc modulator 4.3µM, ELG1 genotoxic inconclusive, SMN2 splice enh 22µM, Rab9 promoter act 1µM
O=c1oc(-c2cccc([N+](=O)[O-])c2)nc2ccccc12	FLuc modulator inconclusive (no result: SMN2 splice enh, Luc counter)
CCN(Cc1ccccc1)C(=O)C(CC(C)C)NS(=O)(=O)c1ccc2c(c1)CCN2C(C)=O (stereo not drawn)	none (no result: NPC1 prom act, ELG1 genotoxic, Luc counter, Rab9 promoter act)
COc1ccc(C)cc1NC(=O)c1cc2c(s1)-c1ccccc1SC2	none (no result: NPC1 prom act, ELG1 genotoxic, Luc counter, Rab9 promoter act)
